# Bioassay records: PubChem, Broad Institute
# Pf Dd2 growth = inhibitors of Plasmodium falciparum Dd2 growth | P. falciparum Dd2 growth, SYBR Green, 72 h; active compounds read low | activity change, % at 10 µM | 94,000 compounds, 2.3% hits | AID 1159554; in the data active means activity change below about -80%; inconclusive means no clear call, values can overlap the other calls
# C diff HTS = C. difficile growth inhibition; Clostridium difficile clinical isolate growth, OD600, 24 h; active compounds read low; growth activity, negative = inhibition, % at 16 µg/mL (by protocol); 86,000 compounds, 0.25% hits; AID 1259249;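 active means mean growth activity at or below -80% and every replicate also at or below -80%; inconclusive means mean at or below -80% but some replicate above -80%; inactive means mean growth activity above -80%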;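 further: 0% = DMSO wells and -100% = levofloxacin 16 µg/mL wells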
# T cruzi growth-1 = inhibitors of T. cruzi proliferation; T. cruzi beta-gal in NIH3T3, GalScreen luminescence, 90 h; inhibition, % at 8.34 µM; 77,000 compounds, 5.9% hits;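 active means mean inhibition above about 93%, with at least 55% of replicates each passing it, limit read from the data, passing the limit was not always enough; inconclusive means only one of those two conditions holds; inactive means neither condition holds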
# T cruzi growth-2 = inhibitors of T. cruzi proliferation. shares compounds with T cruzi growth-1. T. cruzi beta-gal in NIH3T3, GalScreen luminescence, 90 h. inhibition, % at 8.35 µM. 5,600 compounds, 72% hits;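 active means mean replicate inhibition above about 95% and at least 55% of replicates individually reaching it, limit read from the data; inconclusive means only one of the two criteria is met; inactive means neither criterion is met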
# T cruzi growth-3 = Trypanosoma cruzi proliferation inhibition; shares compounds with T cruzi growth-1; T. cruzi beta-gal in NIH3T3, GalScreen luminescence, 90 h; inhibition, % at 2.09 µM; 5,600 compounds, 21% hits;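 active means mean inhibition above about 95%, with at least 55% of replicates also reaching it, limit read from the data; inconclusive means meets just one of the two conditions; inactive means meets neither condition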;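 further: plate controls were neutral control median for no effect and positive control median for full effect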
# NIH3T3 tox = cytotoxicity in mouse NIH/3T3 fibroblasts; NIH/3T3 viability, CellTiter-Glo ATP luminescence, 90 h; cytotoxicity (signal decrease), % at 8.35 µM; AID 651742; shares compounds with T cruzi growth-1; 5,600 compounds, 14% hits;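 active means mean signal decrease across replicates above about 35% based on untreated-well scatter, with enough replicates individually passing, limit read from the data; inconclusive means no rule stated though some were filed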;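 further: 0% = median of neutral control wells and 100% = median of positive control wells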
# NIH3T3 tox 2 = kills mouse NIH/3T3 fibroblasts. shares compounds with T cruzi growth-1. NIH/3T3 viability, CellTiter-Glo ATP luminescence, 90 h. inhibition, % at 24.9 µM. 5,600 compounds, 56% hits. AID 651744;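 active means mean loss of cell viability signal at or above a set limit, and enough replicates individually reaching it; inconclusive means meets only the mean limit or only the replicate share; inactive means meets neither condition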;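 further: 0% = median of neutral control wells and 100% = median of positive control wells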
# An asterisk follows results filed as active; ? = inconclusive; · = not tested or not shown. Sampled rows, rich in hits. Any-hit rate of the full collection: about 6.7%.
SMILES,Pf Dd2 growth,C diff HTS,T cruzi growth-1,T cruzi growth-2,T cruzi growth-3,NIH3T3 tox,NIH3T3 tox 2
C[C@@H]1CN([C@H](C)CO)C(=O)CCCn2cc(nn2)CO[C@H]1CN(C)C(=O)Nc1ccc(N2CCN(C)CC2)cc1,-5,3,-33,·,·,·,·
C[C@@H]1CN([C@H](C)CO)S(=O)(=O)c2ccc(C#Cc3ccc(F)cc3)cc2O[C@@H]1CN(C)S(C)(=O)=O,-3,1,?,?,59,46*,66*
C[C@H]1CN([C@@H](C)CO)C(=O)CCCn2cc(nn2)CO[C@@H]1CN(C)Cc1ccccc1,2,·,-21,·,·,·,·
O=S(=O)(Cc1ccccc1)N1CCCCN2[C@H](CO)[C@H](c3ccc(-c4cccnc4)cc3)[C@@H]2C1,17,-3,89,·,·,·,·
COc1ccc(NC(=O)Nc2ccc3c(c2)C(=O)N([C@H](C)CO)C[C@H](C)[C@@H](CN(C)C(=O)Nc2ccc(C(F)(F)F)cc2)OCCCC[C@@H](C)O3)cc1,-66,-8,112,·,·,·,·
C[C@@H]1CN([C@@H](C)CO)C(=O)c2cc(C#Cc3ccccc3F)cnc2O[C@H]1CN(C)S(C)(=O)=O,-10,·,69,·,·,·,·
CO[C@@H]1CN(C)C(=O)c2ccc(NC(C)=O)cc2OC[C@H](C)N(Cc2ccncc2)C[C@@H]1C,-22,0,15,·,·,·,·
COc1ccc(C#Cc2ccc3c(c2)[C@@H]2[C@@H](CCN2C(=O)C2CCCCC2)[C@@H](CO)N3)cc1,-25,5,101*,101*,86,27,95*
C[C@@H]1CN([C@@H](C)CO)C(=O)Cc2cc(NC(=O)c3ccncc3)ccc2O[C@H]1CN(C)Cc1ccc2c(c1)OCO2,-1,-2,-42,·,·,·,·
C[C@@H]1CN([C@@H](C)CO)C(=O)c2cc(NS(=O)(=O)c3ccc(Cl)cc3)ccc2O[C@@H]1CN(C)S(=O)(=O)c1ccc(Cl)cc1,29,9,?,113*,42,28,65*
C[C@@H]1CN([C@H](C)CO)C(=O)Cc2cc(NC(=O)Nc3ccccc3)ccc2O[C@H]1CN(C)Cc1ccncc1,1,-3,98*,-14,8,4,-8
COCCNC(=O)C[C@H]1C[C@@H]2c3cc(NC(=O)NC4CCCC4)ccc3O[C@@H]2[C@@H](CO)O1,5,3,-1,·,·,·,·
C[C@@H]1CN([C@H](C)CO)C(=O)Cc2cc(NC(=O)Cc3cn(C)c4ccccc34)ccc2O[C@H]1CN(C)Cc1ccc(C(F)(F)F)cc1,-21,11,100*,105*,63,?,71*
C[C@@H]1CCCCO[C@H](CN(C)C(=O)Nc2cccc3ccccc23)[C@@H](C)CN([C@@H](C)CO)C(=O)c2cc(NC(=O)c3ccccc3)ccc2O1,-82*,4,?,107*,84,26,36*
C/C=C/c1cnc2c(c1)C(=O)N([C@@H](C)CO)C[C@H](C)[C@@H](CN(C)Cc1ccc3c(c1)OCO3)O2,-26,-1,·,·,·,·,·
Cc1ccc(S(=O)(=O)Nc2ccc3c(c2)C(=O)N([C@H](C)CO)C[C@@H](C)[C@H](CN(C)C(=O)C2CCCCC2)OCCCC[C@H](C)O3)cc1,-10,-9,8,·,·,·,·
C[C@@H]1CN([C@@H](C)CO)S(=O)(=O)c2ccc(C#CCN(C)C)cc2O[C@@H]1CN(C)Cc1ccc(F)cc1,-54,-1,61,·,·,·,·
O=C(C[C@@H]1CC[C@H]2[C@@H](COC[C@@H](O)CN2Cc2cc(F)ccc2F)O1)N[C@H]1CCN(Cc2ccccc2)C1,-24,1,49,·,·,·,·
C[C@@H]1CCCCO[C@@H](CN(C)C(=O)C2CCCCC2)[C@@H](C)CN([C@H](C)CO)C(=O)c2cc(NC(=O)Nc3ccccc3)ccc2O1,-55,7,67,·,·,·,·
O=C(Nc1ccc(C(F)(F)F)cc1)N[C@H]1CC[C@H](CCNC(=O)c2ccccc2F)O[C@H]1CO,-12,1,5,·,·,·,·
C[C@H]1CN([C@@H](C)CO)S(=O)(=O)c2ccc(-c3cccc(C#N)c3)cc2O[C@H]1CN(C)C(=O)c1ccc(F)cc1,-64,7,103*,89,44,30,78*
C[C@@H]1CN([C@@H](C)CO)C(=O)c2cc(NC(=O)Nc3cccc4ccccc34)ccc2O[C@@H]1CN(C)Cc1ccc(Oc2ccccc2)cc1,-35,11,124*,99*,105*,29,27*
C/C=C/c1ccc([C@@H]2[C@H](CN(C)S(=O)(=O)c3ccccc3)N[C@@H]2CO)cc1,-48,5,108*,47,25,-10,37*
Cc1noc(C)c1S(=O)(=O)Nc1ccc2c(c1)CC(=O)N([C@@H](C)CO)C[C@@H](C)[C@@H](CN(C)S(=O)(=O)c1ccc(Cl)cc1)O2,-26,6,?,71,33,3,39*
O=C(Nc1ccccc1F)N1CCCCN2[C@H](CO)[C@@H](c3ccc(C#Cc4ccccc4)cc3)[C@@H]2C1,-34,-2,94,·,·,·,·
SMILES,Pf Dd2 growth,C diff HTS,T cruzi growth-1,T cruzi growth-2,T cruzi growth-3,NIH3T3 tox,NIH3T3 tox 2
C[C@@H]1CN([C@@H](C)CO)C(=O)c2cc(/C=C/c3ccccc3)cnc2O[C@@H]1CN(C)S(=O)(=O)c1ccccc1,-10,5,37,·,·,·,·
C[C@H]1CN([C@@H](C)CO)C(=O)c2cccc(NC(=O)c3nc4ccccc4s3)c2O[C@@H]1CN(C)S(=O)(=O)c1ccc(F)cc1,-56,-6,74,·,·,·,·
C[C@@H]1CN([C@H](C)CO)S(=O)(=O)c2ccc(C#CC3CCCC3)cc2O[C@@H]1CN(C)S(C)(=O)=O,35,·,110,·,·,·,·
COc1ccccc1C(=O)Nc1ccc2c(c1)C(=O)N(C)C[C@@H](OC)[C@H](C)CN(C)[C@@H](C)CO2,11,4,15,·,·,·,·
COc1ccccc1CNC(=O)C[C@H]1C[C@H]2c3cc(NC(=O)NC4CCCC4)ccc3O[C@H]2[C@H](CO)O1,-19,6,109*,108*,28,-5,9
O=C(N[C@@H]1CC[C@H](CC(=O)N2CCc3ccccc3C2)O[C@@H]1CO)C1CCOCC1,17,·,49,·,·,·,·
C[C@@H]1CCCCO[C@H](CN(C)S(=O)(=O)c2ccc(Cl)cc2)[C@@H](C)CN([C@@H](C)CO)C(=O)c2cc(NS(=O)(=O)c3cccs3)ccc2O1,·,-1,110*,113*,70,7,3
C[C@@H]1CN([C@@H](C)CO)C(=O)c2cccc(NC(=O)C3CC3)c2O[C@H]1CN(C)S(=O)(=O)c1ccc(Cl)cc1,-2,1,26,·,·,·,·
C[C@H](CO)N1C[C@H](C)[C@@H](CN(C)C(=O)Nc2cccc3ccccc23)Oc2ccc(NS(=O)(=O)c3cccs3)cc2CC1=O,-25,0,16,·,·,·,·
COc1ccc(NC(=O)N(C)C[C@H]2OCCCC[C@@H](C)Oc3ccc(NC(=O)Nc4ccc(C(F)(F)F)cc4)cc3C(=O)N([C@H](C)CO)C[C@@H]2C)cc1,-23,1,108*,111*,106*,-2,26*
CCC(=O)N1[C@@H](CO)[C@@H]2c3ccccc3N(C(=O)c3ccc4c(c3)OCO4)C[C@@H]21,9,2,-7,·,·,·,·
COc1ccc(NC(=O)Nc2ccc3c(c2)C(=O)N([C@@H](C)CO)C[C@@H](C)[C@H](CN(C)Cc2ccccc2)OCCCC[C@H](C)O3)cc1,-39,1,100*,110*,42,9,35*
